In all, about 140,000 compounds went through this assay and about 550 (0.39%) were called active. No stated cut-off is given here; in the data, active means inhibition above about 27%; inactive means the rest. The sample as a whole holds a higher share of actives than the screen did.
Each molecule was assayed against Galanin receptor type 2 (Homo sapiens) (UniProt O43603) (assay: GALR2 antagonists in receptor-expressing cells, primary screen (AID 828;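 further: cells stimulated with galanin 1-16 at roughly its EC80; 0% = agonist challenge control and 100% = basal control without agonist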)). Conditions: antagonist mode, at 4 µM, hits give high values.
Sequence of Galanin receptor type 2 (Homo sapiens) (O43603 whole entry, looked up): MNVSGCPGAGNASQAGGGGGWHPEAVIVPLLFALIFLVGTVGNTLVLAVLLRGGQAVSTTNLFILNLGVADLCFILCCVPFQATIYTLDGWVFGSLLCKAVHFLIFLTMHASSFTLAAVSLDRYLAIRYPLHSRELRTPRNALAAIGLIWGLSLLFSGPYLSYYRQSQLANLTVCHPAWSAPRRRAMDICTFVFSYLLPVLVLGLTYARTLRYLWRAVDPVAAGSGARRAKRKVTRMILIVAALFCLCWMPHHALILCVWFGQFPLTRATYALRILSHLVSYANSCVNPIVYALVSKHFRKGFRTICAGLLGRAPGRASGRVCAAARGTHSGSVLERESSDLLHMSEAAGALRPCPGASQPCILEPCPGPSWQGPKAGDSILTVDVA

inhibition, active:
N#Cc1cccc(NC(=O)COC(=O)c2ccccc2C(=O)c2ccc(Cl)c([N+](=O)[O-])c2)c1 68.1%
c1ccc2[nH]c(-c3nc4ccccc4[nH]3)nc2c1 35.5%
CC(c1cccnc1)N(CCN(C)C)C(=O)Nc1ccc(Cl)c(Cl)c1 (stereo not given) 29.6%
Cc1cc(-c2n[nH]c(=S)n2/N=C/C(Br)=C/c2ccccc2)n[nH]1 34.7%
FC(F)(F)c1cnc(Oc2ccccc2-c2nnc(-c3ccc(Cl)cc3)o2)c(Cl)c1 99.8%
Cn1c(-c2ccco2)nc2cc3ccccc3cc21 29.7%
O=C(NC(Nc1nc2ccc([N+](=O)[O-])cc2s1)(C(F)(F)F)C(F)(F)F)c1ccccc1 88.7%

inhibition, inactive:
CC(NC(=S)Nc1ccc(S(N)(=O)=O)cc1)c1ccc2c(c1)OCO2 (stereo not given) 4.43%
Cc1ccc(NC(=S)NC(=O)/C=C/c2ccc(Cl)cc2)cc1 -8.1%
Nc1nc(CC(=O)CSc2ccc(Cl)cc2)nc(Nc2ccc(F)cc2)n1 5.35%
COc1ccccc1C(=O)N1CC2(C)CC1CC(C)(C)C2 (stereo not given) 1.39%
COc1ccc(C2COC(=O)C2=N)c(NC(=O)c2ccccc2)c1 (stereo not given) -8.91%
c1ccc(-c2[nH]ncc2-c2nc3ccccc3[nH]2)cc1 0.69%
CC(C)(C)OC(=O)N/N=C/c1ccc(C(=O)O)cc1 1.78%
O=C(Oc1ccc([N+](=O)[O-])cc1)c1ccc(Cl)c(S(=O)(=O)N2CCCCC2)c1 -9.96%
O=C(NNC1CC(=O)N(c2cccc(Cl)c2)C1=O)c1cccnc1 (stereo not given) -6.86%
CNC(=O)c1ccsc1NC(=O)c1ccc(S(=O)(=O)N2CCOCC2)cc1 -4.99%
Cc1cc(C)cc(NS(=O)(=O)c2ccc(Oc3ncc(C(F)(F)F)cc3Cl)cc2)c1 -0.6%
CN(C)c1ccc(C(CNC(=O)c2ccc(F)cc2)c2c[nH]c3ccccc23)cc1 (stereo not given) 5.85%
Cc1ccc(CC2S/C(=C(/C#N)C(=O)N3CCOCC3)N(c3ccccc3)C2=O)cc1 (stereo not given) -9.98%
COc1ccc(/C=C/C(=O)Nc2ccc3c(c2)OCCO3)cc1OC 12.7%
CCOC(=O)c1c(NC(=S)NC(=O)/C=C/c2cccs2)sc(C)c1C -8.3%
O=C(/C=C/c1ccccc1)Nc1nnc(SCC(=O)c2ccc3ccccc3c2)s1 -9.23%
Cc1ccc(/C=N\n2c(-c3ccccc3)n[nH]c2=S)s1 5.78%
COc1ccc(/C=N/OCC(=O)N(Cc2ccccc2)c2ccccc2C(=O)O)cc1 2.54%
COc1ccc(C)cc1S(=O)(=O)N(CC(=O)Nc1cccc([N+](=O)[O-])c1)c1ccc(C)cc1 -2.05%
C/C(CC1CC(C)(C)OC1=O)=N/Nc1nc(-c2ccccc2)cs1 (stereo not given) 7.6%
CC(=O)Nc1ccc(S(=O)(=O)Nc2nc(-c3ccc(C(C)(C)C)cc3)cs2)cc1 -2.4%
COc1ccc(NC(=O)COC(=O)c2ccc(NS(=O)(=O)/C=C/c3ccccc3)cc2)cc1 9.83%
COc1ccc([N+](=O)[O-])cc1NC(=O)c1ccc(N(Cc2ccccc2C)S(C)(=O)=O)cc1 10.8%
CC(C)COP(=O)(c1ccc(N(C)C)cc1)C(Nc1ccccc1)c1cccnc1 (stereo not given) 3.84%
O=[N+]([O-])c1cc(S(=O)(=O)N2CCCC2)ccc1NN=C1CCCC1 -1.82%
O=C(CC1NCCNC1=O)Nc1cc(Cl)cc(Cl)c1 (stereo not given) -4.41%
CC1CN(C(=S)SCC(=O)c2ccccc2)CC(C)O1 (stereo not given) -1.6%
CC(C)(C)N(Cc1ccccc1)C(=O)COC(=O)CCc1c[nH]c2ccccc12 1.11%
CCCCCCCCCOC1OC(CO)C(O)C(O)C1NC(C)=O (stereo not given) -2.61%
CC(C)(C)c1ccc(C(=O)CSc2ncn[nH]2)cc1 4.68%
O=C1CCCN1CCCNc1ncnc2c1[nH]c1ccccc12 22.8%
Cc1ccc(S(=O)(=O)c2ccc(Oc3ccccc3)cc2)cc1 -10.2%
COc1ccccc1OCCC(=O)OCC(=O)NCc1ccccc1 -7.36%
CC(=O)Nc1ccc(S(=O)(=O)NC(C)C(=O)OCC(=O)NC2CCCC2)cc1 (stereo not given) 11.3%
COc1cc(OC)cc(-c2nc3ccccc3c(=O)n2NC(=O)c2cccnc2Cl)c1 1.33%
COC(C(=O)Nc1ccc(S(=O)(=O)Nc2ccc(C)c(C)c2)cc1)c1ccccc1 (stereo not given) 0.51%
COc1cc2c(cc1O)[C@H](Cc1ccc(Oc3cc(C[C@@H]4NCCc5cc(OC)c(O)cc54)ccc3O)cc1)NCC2 1.51%
O=C(/C=C\c1cn(-c2ccccc2)nc1-c1cccs1)N1CCOCC1 13.8%
Cc1nn(Cc2ccc(Cl)cc2)c(Cl)c1/C=N/NC(=O)c1cccnc1 10.9%
COc1ccc(NC(=S)NCC2CCN(c3ccc(OC)cc3)C2)cc1 (stereo not given) -2.41%
COC(=O)COc1ccc2oc(=O)cc(C)c2c1 4.15%
CC(C)/C=N/NC(=O)c1cc(Br)ccc1O 10.3%
COc1cccc(NC(=O)Cc2ccc(C)cc2)c1 4.68%
COc1cc(C(=O)NCc2nnc(SCC(=O)Nc3nc4ccc(C)cc4s3)o2)cc(OC)c1OC -19.9%
Cc1ccc2nc(-c3cccnc3)c(NC3CCCC3)n2c1 21.2%
Cc1cccc(-n2c(C)cc(/C=N/NC(N)=S)c2C)c1 -7.75%
O=[N+]([O-])c1ccccc1SNc1ccccn1 0.95%
Cc1cc(C(=O)COC(=O)CNC(=O)c2ccc(F)cc2)c(C)n1Cc1ccco1 3.46%
CN1c2ccccc2-c2nc3ccccc3n2C1c1ccco1 (stereo not given) -6.2%
Cc1cc(C)cc(OCC(=O)Nc2nc3ccc([N+](=O)[O-])cc3s2)c1 7.65%
N=C1C(=O)OCC1c1ccccc1NC(=O)CN1CCCCC1 (stereo not given) 0.12%
C=CCNC(=S)NNC(=O)c1ccc(Br)o1 0.37%
CCOC(=O)c1cc2c(=O)n3ccccc3nc2n(CC(C)C)c1=NC(=O)c1c(-c2c(F)cccc2Cl)noc1C -2.98%
